According to PubChem BioAssay AID1159580 (chemical genetic matrix, 2015):
About 2,000 (36%) of roughly 5,500 compounds were called active. Another 18% or so got no clear call; they are omitted. No stated cut-off is given here; in the data, active means normalized growth mostly below about 0.91 (no sharp cut-off); inconclusive means no clear call, values can overlap the other calls; inactive means mostly above about 0.92. This is one part of the list.

Test: chemical genetic growth profiling, strain panel (AID 1159580);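 further: tested at 20 µM; growth read once vehicle control cultures reached saturation at 30 °C; 1 = growth at the plate median or of vehicle wells; lower values mean less growth of the strain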
Conditions: S. cerevisiae deletion strains, growth OD

Measured: normalized growth

CC1(C)CCCC2(C)C3C1[C@@H](O)C2(C)C[C@H]3O (stereo not given in full)
inactive: locus YAL021C, strain ccr4, hits give low values 1.01 | locus YAL026C, strain drs2, hits give low values 1.04 | locus YAL030W, strain snc1, hits give low values 0.993 | locus YBL061C, strain skt5, hits give low values 1.01 | locus YBR009C, strain hhf1, hits give low values 1.03 | locus YBR023C, strain chs3, hits give low values 1.01 | locus YBR171W, strain sec66, hits give low values 1.04 | locus YBR231C, strain swc5, hits give low values 1.03 | locus YBR279W, strain paf1, hits give low values 1.03 | locus YCL011C, strain gbp2, hits give low values 1.03 | locus YCL016C, strain dcc1, hits give low values 1 | locus YCL061C, strain MRC1, hits give low values 1.02 | locus YCL069W, strain vba3, hits give low values 1.02 | locus YCR088W, strain abp1, hits give low values 1.03 | locus YDL005C, strain med2, hits give low values 1.03 | locus YDL040C, strain nat1, hits give low values 1.01 | locus YDR001C, strain nth1, hits give low values 1.03 | locus YDR069C, strain doa4, hits give low values 0.992 | locus YDR137W, strain rgp1, hits give low values 0.973 | locus YDR159W, strain sac3, hits give low values 0.991 | locus YDR195W, strain ref2 1.02 | locus YDR297W, strain sur2, hits give low values 0.985 | locus YDR334W, strain swr1, hits give low values 1.03 | locus YDR335W, strain msn5, hits give low values 0.995 | locus YDR392W, strain spt3, hits give low values 0.941 | locus YEL003W, strain gim4, hits give low values 1.03 | locus YEL037C, strain rad23, hits give low values 1.03 | locus YEL061C, strain CIN8 (second series), hits give low values 1.03 | locus YER015W, strain faa2, hits give low values 1.03 | locus YER016W, strain bim1, hits give low values 1.01 | locus YER111C, strain swi4, hits give low values 1.03 | locus YER155C, strain BEM2 (second series), hits give low values 1.02 | locus YFR010W, strain ubp6, hits give low values 1.04 | locus YGL167C, strain pmr1, hits give low values 1.01 | locus YGL173C, strain kem1, hits give low values 1.03 | locus YGL227W, strain vid30, hits give low values 1.03 | locus YGL240W, strain doc1, hits give low values 1 | locus YGL253W, strain hxk2, hits give low values 1.03 | locus YHR013C, strain ard1, hits give low values 1.04 | locus YHR027C, strain rpn1, hits give low values 0.998 | locus YHR030C, strain SLT2, hits give low values 0.976 | locus YHR079C, strain IRE1, hits give low values 0.983 | locus YHR142W, strain chs7, hits give low values 1.01 | locus YJL092W, strain hpr5, hits give low values 1.03 | locus YJL095W, strain BCK1 (second series), hits give low values 0.988 | locus YJL095W, strain BCK1, hits give low values 1 | locus YJL115W, strain asf1, hits give low values 1.03 | locus YJL129C, strain trk1, hits give low values 1.05 | locus YJL154C, strain vps35, hits give low values 1.02 | locus YJL164C, strain tpk1, hits give low values 1.01 | locus YJL166W, strain qcr8, hits give low values 1.04 | locus YJL187C, strain SWE1, hits give low values 0.985 | locus YJR066W, strain TOR1, hits give low values 0.923 | locus YKL160W, strain elf1, hits give low values 0.986 | locus YKR026C, strain gcn3, hits give low values 1.02 | locus YKR091W, strain srl3, hits give low values 1.02 | locus YLL001W, strain dnm1, hits give low values 0.994 | locus YLL026W, hits give low values 1.01 | locus YLL041C, strain sdh2, hits give low values 0.995 | locus YLR027C, strain aat2, hits give low values 1 | locus YLR113W, strain HOG1, hits give low values 1.05 | locus YLR221C, strain rsa3, hits give low values 1.02 | locus YLR258W, strain gsy2, hits give low values 1.01 | locus YLR262C, strain YPT6 (second series), hits give low values 1.04 | locus YLR320W, strain mms22, hits give low values 1.07 | locus YLR342W, strain FKS1, hits give low values 1.02 | locus YLR357W, strain rsc2, hits give low values 1.04 | locus YLR370C, strain arc18, hits give low values 1.01 | locus YLR384C, strain iki3, hits give low values 1.02 | locus YML120C, strain ndi1, hits give low values 1.01 | locus YMR058W, strain fet3, hits give low values 1.03 | locus YMR125W, strain sto1, hits give low values 1.04 | locus YMR129W, hits give low values 1.03 | locus YMR205C, strain PFK2, hits give low values 1.01 | locus YMR231W, strain pep5, hits give low values 1.03 | locus YNL071W, strain lat1, hits give low values 1.02 | locus YNL183C, strain NPR1, hits give low values 0.963 | locus YNL209W, strain ssb2, hits give low values 0.997 | locus YNL248C, strain rpa49, hits give low values 0.996 | locus YNL322C, strain KRE1 (second series), hits give low values 1.01 | locus YNR049C, strain mso1, hits give low values 0.993 | locus YOR001W, strain rrp6, hits give low values 1 | locus YOR070C, strain gyp1, hits give low values 1 | locus YOR080W, strain dia2, hits give low values 1.01 | locus YOR083W, strain WHI5, hits give low values 0.999 | locus YOR106W, strain vam3, hits give low values 0.985 | locus YOR231W, strain MKK1, hits give low values 0.977 | locus YOR265W, strain rbl2, hits give low values 1 | locus YOR270C, strain vph1, hits give low values 1.08 | locus YOR290C, strain snf2, hits give low values 0.985 | locus YPL051W, strain arl3, hits give low values 1 | locus YPL078C, strain atp4, hits give low values 1.01 | locus YPL106C, strain sse1, hits give low values 1.06 | locus YPL240C, strain hsp82, hits give low values 0.987 | locus YPL256C, strain CLN2, hits give low values 1
